# Reference: publication PMC7862700, “An all-to-all approach to the identification of sequence-specific readers for epigenetic DNA modifications on cytosine”
# How the values were obtained:
# Test in all cases: DAPPL (digital affinity profiling via proximity ligation, sequencing); 10 mM Tris-HCl pH 7.5, 50 mM NaCl, 1 mM DTT, 4% glycerol, room temperature, 30 min; GST-TFs on glutathione beads, 16-mer random dsDNA library, 0.1% formaldehyde crosslink after washing; high values mean tight binding
# Conditions in all cases: protein: recombinant; tags: N-terminal GST; dsDNA, one strand shown
# SPIC = target: T1, SPIC (Homo sapiens, UniProt Q8N5J4 1-248)
# T1 sequence: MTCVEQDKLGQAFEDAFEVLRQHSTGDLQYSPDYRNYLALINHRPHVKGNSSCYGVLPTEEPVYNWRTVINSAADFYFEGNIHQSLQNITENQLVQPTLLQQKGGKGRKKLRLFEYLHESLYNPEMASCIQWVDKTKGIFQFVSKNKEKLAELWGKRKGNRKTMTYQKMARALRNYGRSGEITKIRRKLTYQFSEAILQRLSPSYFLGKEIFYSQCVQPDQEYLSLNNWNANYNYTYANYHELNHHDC
# Method in brief: (§1)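 In yeast, human transcription factors were expressed with a GST fusion, then pulled down on glutathione beads and given DNA barcodes. Pooled with a tag-only sample, they were exposed to 200 nmole of a 16-mer random double-stranded DNA library (Tris/NaCl/DTT/glycerol buffer, room temperature, 30 min), washed, crosslinked with 0.1% formaldehyde, proximity-ligated using BsaI/T4 ligase for 1 h at 37 °C, PCR-amplified and read on an Illumina NextSeq500. Each hexamer's frequency of reads for a factor, divided by the matching frequency for the tag-only sample, gives the binding signal.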
# ELF4 = ELF4 (Homo sapiens, UniProt Q99607 1-663)
# Method in brief: as §1
# ELF3 = target: T2, ELF3 (Homo sapiens, UniProt P78545 1-371)
# T2 sequence: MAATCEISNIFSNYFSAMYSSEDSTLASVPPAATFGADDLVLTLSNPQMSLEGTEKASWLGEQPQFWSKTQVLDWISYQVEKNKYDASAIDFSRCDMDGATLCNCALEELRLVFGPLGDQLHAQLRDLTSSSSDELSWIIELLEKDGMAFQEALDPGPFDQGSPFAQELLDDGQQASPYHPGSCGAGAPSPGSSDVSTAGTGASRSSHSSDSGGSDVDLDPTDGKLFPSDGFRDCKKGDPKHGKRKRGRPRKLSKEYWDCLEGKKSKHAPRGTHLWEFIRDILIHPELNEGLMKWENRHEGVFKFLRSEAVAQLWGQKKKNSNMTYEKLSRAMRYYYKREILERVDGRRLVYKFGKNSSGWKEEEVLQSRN
# Method in brief: as §1
# CRX = CRX (Homo sapiens, UniProt O43186 1-299)
# Method in brief: as §1
# ETV1 = ETV1 (Homo sapiens, UniProt P50549 1-477)
# Method in brief: as §1
# ERF = target: T3, ERF (Homo sapiens, UniProt P50548 1-548)
# T3 sequence: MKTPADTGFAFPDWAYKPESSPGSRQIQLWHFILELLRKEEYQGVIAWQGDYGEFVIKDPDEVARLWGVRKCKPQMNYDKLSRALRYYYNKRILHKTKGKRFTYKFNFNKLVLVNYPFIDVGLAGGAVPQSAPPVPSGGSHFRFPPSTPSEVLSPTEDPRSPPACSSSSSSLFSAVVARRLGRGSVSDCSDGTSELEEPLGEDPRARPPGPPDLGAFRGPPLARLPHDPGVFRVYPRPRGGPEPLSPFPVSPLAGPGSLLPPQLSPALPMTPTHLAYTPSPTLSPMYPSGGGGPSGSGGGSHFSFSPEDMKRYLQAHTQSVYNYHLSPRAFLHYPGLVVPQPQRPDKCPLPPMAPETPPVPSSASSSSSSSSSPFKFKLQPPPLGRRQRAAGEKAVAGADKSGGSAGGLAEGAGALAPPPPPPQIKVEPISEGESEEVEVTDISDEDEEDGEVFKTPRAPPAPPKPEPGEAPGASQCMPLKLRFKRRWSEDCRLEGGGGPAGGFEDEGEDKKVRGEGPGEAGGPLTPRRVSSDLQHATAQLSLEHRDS
# Method in brief: as §1
# ELK4 = target: T4, ELK4 (Homo sapiens, UniProt P28324-2 1-405)
# T4 sequence: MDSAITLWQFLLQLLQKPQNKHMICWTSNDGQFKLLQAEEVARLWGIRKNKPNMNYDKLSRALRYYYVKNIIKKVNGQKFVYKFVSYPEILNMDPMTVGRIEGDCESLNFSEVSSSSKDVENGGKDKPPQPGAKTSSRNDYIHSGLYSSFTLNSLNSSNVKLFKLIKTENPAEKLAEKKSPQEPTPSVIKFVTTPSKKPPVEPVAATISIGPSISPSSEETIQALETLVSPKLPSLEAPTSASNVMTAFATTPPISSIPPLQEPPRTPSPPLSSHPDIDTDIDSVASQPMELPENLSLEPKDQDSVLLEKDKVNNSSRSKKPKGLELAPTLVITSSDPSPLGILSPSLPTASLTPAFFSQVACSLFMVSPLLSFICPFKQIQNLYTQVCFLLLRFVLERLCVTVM
# Method in brief: as §1
# Sequence of ELF4 (Q99607 whole entry): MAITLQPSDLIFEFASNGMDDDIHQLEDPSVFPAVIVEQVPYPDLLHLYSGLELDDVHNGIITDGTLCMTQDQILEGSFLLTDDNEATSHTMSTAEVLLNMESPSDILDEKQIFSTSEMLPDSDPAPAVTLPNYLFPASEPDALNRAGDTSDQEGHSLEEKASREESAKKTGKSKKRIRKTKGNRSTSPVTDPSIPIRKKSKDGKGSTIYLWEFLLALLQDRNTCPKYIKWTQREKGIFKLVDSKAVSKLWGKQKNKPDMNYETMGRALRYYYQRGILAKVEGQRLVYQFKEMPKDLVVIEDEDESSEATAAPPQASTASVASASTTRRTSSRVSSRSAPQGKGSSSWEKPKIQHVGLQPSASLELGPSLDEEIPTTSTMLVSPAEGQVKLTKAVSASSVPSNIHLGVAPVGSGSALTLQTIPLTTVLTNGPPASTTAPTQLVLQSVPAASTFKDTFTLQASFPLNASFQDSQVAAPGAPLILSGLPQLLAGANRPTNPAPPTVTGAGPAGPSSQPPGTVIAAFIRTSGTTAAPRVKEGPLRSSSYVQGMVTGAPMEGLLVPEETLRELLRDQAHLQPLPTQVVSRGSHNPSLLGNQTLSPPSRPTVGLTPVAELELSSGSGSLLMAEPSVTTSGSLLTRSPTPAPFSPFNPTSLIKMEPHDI
# Sequence of ETV1 (P50549 whole entry): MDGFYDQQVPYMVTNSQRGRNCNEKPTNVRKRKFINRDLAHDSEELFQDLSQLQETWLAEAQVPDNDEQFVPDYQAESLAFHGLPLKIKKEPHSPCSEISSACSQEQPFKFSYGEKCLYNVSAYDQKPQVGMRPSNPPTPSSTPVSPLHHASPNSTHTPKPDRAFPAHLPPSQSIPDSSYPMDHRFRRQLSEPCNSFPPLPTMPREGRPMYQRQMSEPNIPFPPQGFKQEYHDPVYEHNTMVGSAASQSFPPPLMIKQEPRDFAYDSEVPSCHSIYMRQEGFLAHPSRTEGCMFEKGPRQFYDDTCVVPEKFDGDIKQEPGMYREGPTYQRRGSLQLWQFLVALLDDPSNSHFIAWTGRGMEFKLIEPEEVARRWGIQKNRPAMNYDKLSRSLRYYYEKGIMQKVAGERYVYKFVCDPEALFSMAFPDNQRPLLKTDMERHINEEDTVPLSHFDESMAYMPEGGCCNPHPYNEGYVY
# Sequence of CRX (O43186 whole entry): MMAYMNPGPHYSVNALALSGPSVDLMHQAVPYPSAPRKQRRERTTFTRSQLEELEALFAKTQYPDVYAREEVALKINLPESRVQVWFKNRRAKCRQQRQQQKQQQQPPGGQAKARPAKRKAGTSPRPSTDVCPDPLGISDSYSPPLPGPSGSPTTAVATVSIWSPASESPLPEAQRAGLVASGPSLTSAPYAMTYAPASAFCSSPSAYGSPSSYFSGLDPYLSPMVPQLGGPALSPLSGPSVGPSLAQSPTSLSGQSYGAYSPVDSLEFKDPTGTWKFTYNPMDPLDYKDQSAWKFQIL
sequence,measurement,setting,value
GGGCAT,binding signal,SPIC,"1 fold enrichment (6-mer frequency, TF over GST control)"
CTAAGG,binding signal,SPIC,"1.06 fold enrichment (6-mer frequency, TF over GST control)"
same,binding signal,ELF4,"1.02 fold enrichment (6-mer frequency, TF over GST control)"
same,binding signal,ELF3,"1.02 fold enrichment (6-mer frequency, TF over GST control)"
same,binding signal,CRX,"1.12 fold enrichment (6-mer frequency, TF over GST control)"
same,binding signal,ETV1,"1.01 fold enrichment (6-mer frequency, TF over GST control)"
ATTGTG,binding signal,SPIC,"1.07 fold enrichment (6-mer frequency, TF over GST control)"
same,binding signal,ELF4,"1 fold enrichment (6-mer frequency, TF over GST control)"
same,binding signal,ERF,"1.06 fold enrichment (6-mer frequency, TF over GST control)"
AGGGCC,binding signal,SPIC,"1.02 fold enrichment (6-mer frequency, TF over GST control)"
same,binding signal,ELK4,"1.1 fold enrichment (6-mer frequency, TF over GST control)"
